Source: PubChem (National Center for Advancing Translational Sciences (NCATS))
Resorufin autofl – resorufin region autofluorescence. max dye-equivalent concentration, M. 0.04% of 59,000 active. AID 588. Compound fluorescence, resorufin region 547/598 nm, buffer; stronger effect = higher value
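Tris 100 mM pH 8.0; compound added, 15 min RT; CCD imager read, ex 547 nm/em 598 nm; signal normalized to resorufin standard curve (six concentrations per plate) as dye-equivalent concentration.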
Texas Red fluor – compound fluoresces in the Texas Red spectral region; max dye-equivalent concentration, M; 0.06% of 59,000 active; Compound fluorescence, Texas Red channel, 547/618 nm; stronger effect = higher value; in the data active = max dye-equivalent concentration above about 10 nM; inconclusive = between about 1.1 nM and that limit
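Pin-transferred compounds and Texas Red standards go into 100 mM Tris buffer, pH 8.0. After 15 min at room temperature, plates are imaged with 547/618 nm filters. Each value is a dye-equivalent concentration derived from the per-plate dye curve.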
Rhodamine fluor – compound fluoresces in the rhodamine spectral region; max dye-equivalent concentration, M; Rhodamine-region fluorescence, 547/598 nm, Tris buffer; stronger effect = higher value; AID 594; 0.05% of 59,000 active; in the data active = max dye-equivalent concentration above about 11 nM; inconclusive = between about 1.1 nM and that limit
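Steps: pin-transfer compounds into pH 8.0 Tris (100 mM), hold 15 min at room temperature, image with a 547/598 nm filter pair, and convert intensities to rhodamine-equivalent concentration using a six-point on-plate rhodamine series.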
A488 fluor – compound fluoresces in the A488 spectral region; compound autofluorescence, A488 spectral region, dye equivalency; Compound Type: qHTS ECL - MLSMR; max dye equivalency, M; 0.1% of 59,000 active
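Readout is A488 dye-equivalent concentration, calibrated by a per-plate six-point Alexa 488 series. Compounds in 100 mM Tris buffer pH 8.0 were incubated 15 min at room temperature. Plates were imaged using 480 nm excitation/540 nm emission filters.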
Fluorescein autfl – fluorescein region autofluorescence. Compound autofluorescence, 480/540 nm, fluorescein-equivalent; stronger effect = higher value. max fluorescein-equivalent concentration, M. 0.91% of 59,000 active. AID 593; in the data active = max fluorescein-equivalent concentration above about 10 nM; inconclusive = between about 1.1 nM and that limit
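Values reflect compound autofluorescence, normalized to fluorescein on the same plate and reported at each tested concentration. Conditions: 100 mM Tris pH 8.0, room temperature, 15 min, excitation 480 nm, emission 540 nm.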
A647 autofl – A647 region autofluorescence. max dye-equivalent concentration, M. 59,000 tested, under 10 active. AID 592. Compound fluorescence, A647 channel (570/671 nm), Tris buffer
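Spectral profiling of library compounds in pH 8.0 Tris: 15 min room-temperature incubation, single ex/em pair (570/671 nm), response normalized to Alexa 647 equivalents.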
Hits are given with their value; n = inactive; u = inconclusive; ! = not active in a repeat. A selection: hits, their analogues and other compounds. The true share with any hit is near 0.9%. Unless noted, the rule behind the calls is not given here.

SMILES	Resorufin autofl	Texas Red fluor	Rhodamine fluor	A488 fluor	Fluorescein autfl	A647 autofl
Cc1cc(-c2nnc(-c3cc4ccccc4oc3=O)o2)c(C)n1-c1ccccc1	n	n	n	n	n	n
COCCn1c(=O)c(-c2ccccc2)nc2cnc(N3CCNCC3)nc21	n	n	n	n	n	n
O=C(CCc1ccc(O)cc1)c1c(O)cc(O)cc1O[C@@H]1O[C@@H](CO)[C@@H](O)[C@@H](O)[C@H]1O	n	n	n	n	n	n
Nc1nc(Cl)nc2c1ncn2[C@@H]1O[C@@H](CO)[C@@H](O)[C@H]1O	n	n	n	n	u	n
COc1cccc2c1C(=O)c1c(O)c3c(c(O)c1C2=O)C[C@@](O)(C(=O)CO)C[C@@H]3O[C@H]1C[C@H](N)[C@H](O)[C@H](C)O1	7.59e-08M	8.34e-08M	8.66e-08M	1.29e-08M	2.94e-07M	n
COc1ccc(CCNS(=O)(=O)c2ccc(C3CNC(=O)C3)cc2)cc1OC (stereo not given)	n	n	n	n	n	n
COc1ccc2cc3c(N)c(C(=O)NCc4ccco4)sc3nc2c1	n	n	n	n	2.4e-08M	n
Cc1ccc(C2NC(=O)c3c(sc4c3CCN(C)C4)N2)o1 (stereo not given)	n	n	n	n	1.21e-08M	n
CN(C)S(=O)(=O)N1CCc2ccccc21	n	n	n	n	n	n
Cn1cccc1C(=O)N1CCC[C@@]2(CCN(c3ccccc3)C2)C1	n	n	n	n	1.1e-08M	n
CCOC(=O)c1ccc2[nH]cc(C(C)=O)c(=O)c2c1	n	n	n	n	2.2e-08M	n
O=c1c(-c2ccccc2)[n+]([O-])c2ccccc2n1O	n	n	n	n	1.73e-08M	n
Cc1cccc(CNc2cc(-c3ccc(C(=O)N(C)C)cc3)ncn2)c1	n	n	n	n	n	n
COc1cccc(Nc2ncc3nc(-c4ccc(Cl)cc4)c(=O)n(C[C@H]4CCCO4)c3n2)c1	n	n	n	n	n	n
CN1CCc2c(sc3c2C(=O)NC(c2ccc4c(c2)OCO4)N3)C1 (stereo not given)	n	u	n	n	u	n
COC(=O)c1c(=O)n(O)c2ccc(OC)cc2[n+]1[O-]	n	n	n	u	3.56e-08M	n
Cc1noc(C)c1-c1nc(NCc2cccs2)c2ccccc2n1	n	n	n	n	u	n
NS(=O)(=O)c1ccc(NCc2nc3ccccc3[nH]2)cc1	n	n	n	n	n	n
Ic1ccc2c(c1)N(c1ccccc1)c1cc(Nc3ccc4nc5ccc(I)cc5[n+](-c5ccccc5)c4c3)ccc1N2	n	n	n	n	n	n
CC(=O)[C@@H]1[C@@H]2C(=O)N(c3ccc(F)c(Cl)c3)C(=O)[C@@H]2C2c3ccccc3C=CN21 (stereo not given in full)	u	u	u	u	3.31e-08M	n
CCC1(c2ccccc2)C(=O)NCNC1=O	n	n	n	n	1.2e-08M!	n
NC(=O)[C@@H]1CCCNC1	n	n	n	n	u	n
COC(=O)C1=C(C)NC(C)=C(C(=O)OC(C)C)[C@H]1c1cccc2nonc12	n	n	n	n	1.16e-08M	n
CN(C)c1ccc(C(=C2C=CC(=[N+](C)C)C=C2)c2c(O)c(S(=O)(=O)O)cc3cc(S(=O)(=O)O)ccc23)cc1	n	n	n	n	n	n
CN1[C@@H]2CC(OC(=O)[C@@H](CO)c3ccccc3)C[C@H]1[C@H]1O[C@H]12 (stereo not given in full)	n	n	n	n	u	n
SMILES	Resorufin autofl	Texas Red fluor	Rhodamine fluor	A488 fluor	Fluorescein autfl	A647 autofl
C[C@@H]1c2ccccc2Cn2cc3c(c21)C(=O)c1cccc(OP(=O)(O)OCc2ccccc2)c1C3=O	n	n	n	u	8.57e-08M	n
COc1ccc(NC(=O)[C@@H]2[C@@H]3C(=O)N(C4CCCCC4)C(=O)[C@@H]3C3c4ccccc4C=CN32)cc1 (stereo not given in full)	n	n	n	n	u	n
Cc1cc(-c2ccccc2C(=O)O)on1	n	u	n	n	u	n
CCN(CC)CCC[C@H](C)Nc1c2ccc(Cl)cc2nc2ccc(OC)cc12	n	n	n	u	9e-08M	n
O=C1[C@@H]2C=CC=CC2=NC(=S)N1CCN1CCC(=C(c2ccc(F)cc2)c2ccc(F)cc2)CC1	n	n	n	n	u	n
CC1=CC(=O)c2ccccc2C1=O	n	n	n	n	u	n
CC(=O)C1=C(C)OC(N)=C(C#N)C1c1ccco1 (stereo not given)	n	n	n	n	u	n
CN(C)C=Nc1nonc1-c1ncn[nH]1	n	n	n	n	n	n
O=C1CCN2C=Nc3cccc4ccc1c2c34	n	n	n	1.54e-07M	2.76e-06M	n
O=C1[C@@H]2[C@@H](C(=O)N1c1ccc(OCc3ccccc3)cc1)[C@@H]1c3ccccc3[C@@H]2[n+]2ccccc21	n	n	n	n	n	n
Nc1ccc(C(=O)O)c(O)c1	n	n	n	n	u	n
[O-][n+]1c(CN2CCCCC2)nc2cccc3c2c1-c1ccccc1-3	n	n	n	n	1.7e-08M	n
O=S(=O)(Cc1ccccc1)N1CCc2ccccc21	1.59e-08M	2.01e-08M	2.09e-08M	u	3.42e-08M	n
CCN(CC)c1ccc2c(Cl)c(Br)c(=O)oc2c1	n	n	n	n	u	n
Cc1c(-n2cc(C(=O)c3ccccc3O)cc(C#N)c2=O)c(=O)n(-c2ccccc2)n1C	n	n	n	u	3.75e-08M	n
C[n+]1cc2c3c(ccc2c2ccc4cc5c(cc4c21)OCO5)OCO3	n	n	u	u	2.96e-08M	n
Cn1nc(-c2ccccc2)c2nc3ccccc3nc21	n	n	n	2.73e-08M	4.53e-07M	n
O=C(O)c1ccccc1C1=Nc2ccc(O)cc2Oc2cc(O)ccc21	u	1.27e-08M	u	u	1.67e-07M	n
CCOC(=O)c1c(C)[nH]c(C)c1C(=O)Cn1nnc(-c2ccccc2C)n1	n	n	n	n	1e-08M	n
CC1=c2c(oc3cc(O)c(Nc4c(C)cc(O)cc4O)c(C)c23)=CC(=O)C1=Nc1c(C)cc(O)cc1O	7.41e-08M	2.63e-07M	1.17e-07M	n	1.47e-08M	n
Cc1cc(-c2ccco2)n2c(nc3ccccc32)c1C#N	n	n	n	u	5.98e-08M	n
CC1(C)S[C@@H]2[C@H](NC(=O)COc3ccccc3)C(=O)N2[C@H]1C(=O)O (tested in a mixture with another compound)	n	n	n	n	1.92e-08M	n
CCOC(=O)c1cnc(-n2nc(C)cc2C)nc1Nc1ccc(N(C)C)cc1	n	u	n	n	u	n
CN(C)Cc1ccccc1-c1nc(NCc2ccccc2)c2ccccc2n1	n	n	n	n	n	n
O[C@@H]1[C@@H]2c3cc4c(cc3CN3CCC(=C[C@@H]1O)[C@H]23)OCO4	n	n	n	n	u	n
CNCC[C@H](Oc1ccccc1C)c1ccccc1	n	u	n	n	n	n
CN(C)C=Nc1c(Br)cc(Br)c2nonc12	u	u	u	u	3.91e-08M	n
